Hits are enriched below; roughly 5.4% of the tested compounds scored in any of these assays.
Vaccinia Venus: qHTS for Stage-Specific Inhibitors of Vaccinia Orthopoxvirus: Venus Reporter Primary qHTS; 330,000 compounds, 0.46% hits; Potency, µM (titrated, usually from 36.5 µM), for inactives: top-dose activity change, negative = inhibition, most hits filed as inhibitors; AID 720580, 2013; Vaccinia virus Venus reporter expression, fluorescence; calls by dose curve; tested in A549 cells; also: nearly all actives have a fitted effect of over 30% in size
MARV entry inh: qHTS for inhibitors of binding or entry into cells for Marburg Virus. Marburg virus pseudotyped entry inhibition, cell reporter. Potency, µM (highest dose often 37.8 µM), without a hit: at the top dose activity change, negative = inhibition, hits mostly inhibitors. 300,000 compounds, 1.8% hits. AID 540276, 2011; calls by dose curve; tested in HEK293 cells
Sm TGR block: qHTS Assay for the Inhibitors of Schistosoma Mansoni Peroxiredoxins. 360,000 compounds, 3% hits. Potency, µM (titrated, usually from 114 µM), without a hit: at the highest dose activity change, negative = inhibition, actives largely listed as inhibitors. purified TGR, DTNB reduction, TNB absorbance 405 nm. AID 485364, 2010; active = well fitted inhibition curve with a large enough effect; inconclusive = small, poorly fitted or top-dose-only effect; inactive = no such curve, though single readings can be large or run the other way; also: nearly all actives have a fitted effect of over 60% in size
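TGR 20 nM + NADPH 100 uM (dispensed conc.), cpd preinc 15 min RT; start with NADPH (500 uM addition) then DTNB (15 mM addition). Kinetic TNB absorbance, 405 nm filter. Four-parameter Hill fit across titration.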
LASV entry inh: qHTS for Inhibitors of binding or entry into cells for Lassa Virus; Lassa virus pseudotype entry inhibition, cell reporter; Potency, µM (series often up to 37.9 µM), inactives show at the highest dose activity change, negative = inhibition, hits mostly inhibitors; 300,000 compounds, 1.2% hits; AID 540256, 2011; calls by dose curve; tested in HEK293 cells; also: nearly all actives have a fitted effect of over 50% in size
FMDV inh: High Throughput Screening for Foot and Mouth Disease Virus Antivirals | FMDV antiviral cell-based qHTS | Potency, µM (titrated, usually from 57.9 µM), for inactives: at the top dose activity change, negative = inhibition, most hits filed as inhibitors | 410,000 compounds, 1.2% hits; calls by dose curve; tested in HEK293T cells; also: read-out not given here; nearly all actives have a fitted effect of over 45% in size
Vaccinia mCherry: qHTS for Stage-Specific Inhibitors of Vaccinia Orthopoxvirus: mCherry Reporter Primary qHTS. 310,000 compounds, 0.63% hits. Potency, µM (series often up to 36.5 µM), inactives show at the highest dose activity change, negative = inhibition, actives largely listed as inhibitors. Vaccinia virus mCherry reporter infection, fluorescence; calls by dose curve; tested in A549 cells; also: nearly all actives have a fitted effect of over 35% in size
* marks the source's active call; other numbers are inactive results; i = inactive; ? = inconclusive; / = no result shown; [ ] = remark or other dose. % is scaled to controls: 0 for no effect and ±100 for the full control effect; potency is read from the fitted curve at half-maximal effect.

SMILES | Vaccinia Venus | MARV entry inh | Sm TGR block | LASV entry inh | FMDV inh | Vaccinia mCherry
COC(=O)c1ccc(CN2C(=O)[C@]3(OCCC=C[C@@H]3C)c3cc(OC)ccc32)cc1 | / | -23%[14.2 µM] | / | / | / | /
C#CC[N+](C)(C)CCCCCCCCC | ? | ? | -6% | -10% | -10% | 11µM*
Cc1c(C(=O)N/N=C/c2ccc(-c3ccccc3[N+](=O)[O-])o2)sc(N)c1C#N | -18% | 4% | -13% | -9% | 9% | -11%
Cc1ccc(-c2cc(C(=O)OCC(=O)N(C)C3CCS(=O)(=O)C3)c3ccccc3n2)c(C)c1 (centres undefined) | -9% | 7% | 6% | 3% | -23% | 0%
CC(C)(C)c1ccc(C(=O)CCCN2CCC(OC(c3ccccc3)c3ccccc3)CC2)cc1 | / | ? | / | 5.2µM* | / | /
O=C(COC(=O)c1ccccc1C(=O)N1CCN(c2ccccc2)CC1)Nc1ccccc1 | -17% | ? | 7% | -30%[46.1 µM] | ? | -13%
Cc1cc(C2CCCCC2)n(O)c(=O)c1 | ? | / | -4% | / | -28% | 4.5µM*
Cc1ccc(-c2csc3nnc(SCC(=O)Nc4nsc(-c5ccccc5)n4)n23)cc1 | -28% | -4% | -12% | -5% | ? | -25%
CCN1C(=O)C(CC(=O)Nc2ccc(OC)cc2)N(CCCN2CCN(c3ccc(OC)cc3)CC2)C1=S (centres undefined) | ? | ? | -6% | ? | -20% | 10µM*
COCC(=O)Nc1cc(C(=O)N2CCC(c3ccccc3)CC2)cc2nc(-c3ccccc3)n(C)c12 | -2% | / | / | / | 22% | i
O=C(Cc1ccccc1)Nc1cccc(N2C(=O)C=CC2=O)c1 | -11% | ? | 0.45µM* | -17% | ? | i
COc1ccc(-c2cc(C)no2)cc1S(=O)(=O)Nc1c(C)cc(C)cc1C | -23% | / | ? | ? | 16% | -10%
NC(=O)Cn1c(=O)n(-c2ccc(F)c(Cl)c2)c(=O)c2sc3ccccc3c21 | -2% | 16%[46.1 µM] | 6% | -4%[46.1 µM] | -1% | -6%
CC(OC(=O)c1cc(O)c2ccccc2c1O)C(=O)Nc1ccc(C(N)=O)cc1 (centres undefined) | -17% | ? | 22µM* | ? | 16% | ?
CCOC(=O)c1ccc(NC(=S)N(CCN2CCCCCC2)Cc2cccs2)cc1 | -6% | 8.9µM* | 0% | ? | 21% | -7%
CCOC(=O)[C@H]1[C@H]2COc3ccc(Cl)cc3[C@@H]2N2C(=O)CN(Cc3ccco3)C(=O)[C@@]12C | -9% | / | 16µM* | / | -10% | i
COc1ccc2[nH]c(=O)c(CN(C(=O)c3ccco3)C(C)C)cc2c1 | -8% | 7%[46.1 µM] | 2% | -7%[46.1 µM] | -2% | -11%
O=C(Nc1cccc(F)c1)C1CCN(c2nnnn2-c2ccccc2)CC1 | / | 9% | ? | ? | 18µM* | /
Cc1cc(C(=O)COc2cccnc2[N+](=O)[O-])c(C)n1-c1ccccc1 | -5% | ? | -21% | 4.6µM* | -7% | -21%
COc1cccc(CNCCSc2nnnn2-c2ccccc2)c1OC | 2% | -31%[46.1 µM] | -1% | -7%[46.1 µM] | -12% | -6%
CCCN(CCC)C(=O)CSc1nc2ccccc2c(=O)n1Cc1ccco1 | -10% | / | -24% | -9%[46.1 µM] | -29% | -16%
CCc1ccc(NC(=O)c2nc(S(=O)(=O)Cc3ccccc3)ncc2Cl)cc1 | / | / | 6.3µM* | / | / | /
Cc1c(C(=O)N(C)Cc2cscn2)sc2ncnc(NC[C@H]3CCc4ccccc4O3)c12 | -3% | / | / | / | -12% | 3%
CSc1nnc(N2C(=O)C(O)=C(C(=O)c3ccco3)C2c2ccccc2F)s1 (centres undefined) | / | / | ? | / | 7% | /
CN(Cc1ccccc1)C(=O)c1cccc(NC(=O)Cc2ccc(NC(=O)C3CCN(C(=O)CCc4ccccc4)CC3)cc2)c1 | ? | / | / | / | 18µM* | ?
CCOC(=O)N1CCN(c2ncnc3c2[nH]c2ccc(OC)cc23)CC1 | ? | 10µM* | 12% | ? | ? | ?
CCc1nn2c(=O)cc(COC(=O)Cc3ccccc3)nc2s1 | -2% | / | -1% | 14%[46.1 µM] | -14% | -5%
CC1=C(C)C(OCCBr)N(c2cc(O)c(Cl)cc2F)C1=O (centres undefined) | -5% | -2%[46.1 µM] | 28µM* | 13%[46.1 µM] | 0% | -11%
